The text below walks through data of PubChem BioAssay (NCI).

A short description of test [1]: NCI Yeast Anticancer Drug Screen. Data for the rad50 strain (AID 155).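 Further: 0% = growth of vehicle-only cultures of the same strain.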 The conditions noted are these: S. cerevisiae rad50 strain growth inhibition, hits give high values. A digest of the protocol: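 Yeast carrying a defined DNA repair defect were exposed to test compounds, and growth was compared with vehicle-treated controls to give percent inhibition.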
Test [2] in a line: NCI Yeast Anticancer Drug Screen. Data for the mec2-1 strain (AID 157). The conditions noted are these: S. cerevisiae mec2-1 strain, hits give high values. A digest of the protocol: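 Strain: mec2-1 (DNA repair/cell cycle alteration). Compound exposure, then growth measured; inhibition expressed relative to vehicle.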
A short description of test [3]: NCI Yeast Anticancer Drug Screen. Data for the sgs1 mgt1 strain (AID 161).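 Further: 0% = growth of cultures given vehicle only.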 The following applies: S. cerevisiae sgs1 mgt1 strain, hits give high values. A digest of the protocol: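 Mutant yeast exposed to compound; growth scored against vehicle-only wells.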
Test [4] in a line: NCI Yeast Anticancer Drug Screen. Data for the cln2 rad14 strain (AID 165).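 Further: 0% = growth equal to vehicle treated cultures.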 The following applies: S. cerevisiae cln2 rad14 strain, hits give high values. A digest of the protocol: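 Compounds are applied to the cln2 rad14 yeast strain, and growth is then compared with that of vehicle-treated cultures to give inhibition.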
Test [5] in a line: NCI Yeast Anticancer Drug Screen. Data for the bub3 strain (AID 167). The following applies: S. cerevisiae bub3 mutant strain, hits give high values. A digest of the protocol: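 Compounds were applied to a genetically altered yeast strain carrying a cell-cycle control defect. Growth inhibition was scored against vehicle-treated controls.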
The nature of test [6]: NCI Yeast Anticancer Drug Screen. Data for the mlh1 rad18 strain (AID 175). The following applies: S. cerevisiae mlh1 rad18 strain growth inhibition, hits give high values. A digest of the protocol: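 Read-out is yeast growth inhibition, calculated against vehicle-only controls. The compound was applied to a strain engineered with DNA damage repair alterations.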
The mark [7] stands for this setting: at 5.0 µM (retest, dose inferred, filed as 0.5).
[8] abbreviates: at 50.0 µM (retest, dose inferred, filed as 5.0).

SMILES strings stand for the structures. The panel holds about 79,000 compounds, 15% with a hit somewhere; the sample as a whole holds those more often. Unmarked numbers belong to inactive results. Activity calls are given as the source filed them. No stated cut-off is given here; in the data, active means growth inhibition above about 70%; inactive means the rest.

Turning to `CN(C)N=Nc1c(-c2ccccc2)n[nH]c1-c1ccccc1`, the growth inhibition is 95% (active) in test [1] (setting [7]); 99% (active) in test [1] (setting [8]); 99.6% (active) in test [1] (at 50.0 µM); 99% (active) in test [2] (setting [7]); 100% (active) in test [2] (setting [8]); 99.5% (active) in test [2] (at 50.0 µM). Further, the growth inhibition in test [3] (setting [7]) was 99% (active); in test [3] (setting [8]), 100% (active); in test [3] (at 50.0 µM) it was 99.3% (active); in test [4] (setting [7]), 99% (active); in test [4] (setting [8]) it was 99% (active); in test [4] (at 50.0 µM), 99.5% (active). Besides, the growth inhibition in test [5] (setting [7]) was 99% (active); in test [5] (setting [8]), 99% (active); in test [5] (at 50.0 µM) it was 99.5% (active); in test [6] (setting [7]), 99% (active); in test [6] (setting [8]), 100% (active); in test [6] (at 50.0 µM), 99.5% (active).

With `O=c1c2ccccc2sc2c(CO)ccc(NCCN3CCCCC3)c12`, the growth inhibition in test [1] (setting [7]) is -5%; in test [1] (setting [8]) it was 45%; in test [1] (at 50.0 µM), 71.2% (active); in test [2] (setting [7]), 6%; in test [2] (setting [8]), -21%; in test [2] (at 50.0 µM) it was 23.6%. Besides, the growth inhibition is -9% in test [3] (setting [7]); 35% in test [3] (setting [8]); 34.5% in test [3] (at 50.0 µM); -21% in test [4] (setting [7]); 13% in test [4] (setting [8]); 24.5% in test [4] (at 50.0 µM). The growth inhibition in test [5] (setting [7]) was 12%; in test [5] (setting [8]), 13%; in test [5] (at 50.0 µM) it was 25.4%; in test [6] (setting [7]), 2%; in test [6] (setting [8]), 40%; in test [6] (at 50.0 µM), 40.1%.

On to `Cc1c(N=Nc2ccc(Br)cc2)c(-c2ccccc2)nn1C(=S)S`, for which the growth inhibition in test [1] (setting [7]) is -1%; in test [1] (setting [8]), 20%; in test [1] (at 50.0 µM) it was 88.7% (active); in test [2] (setting [7]), 2%; in test [2] (setting [8]) it was 26%; in test [2] (at 50.0 µM) it was 88% (active). Moreover, the growth inhibition in test [3] (setting [7]) is 3%; in test [3] (setting [8]), 45%; in test [3] (at 50.0 µM), 90.5% (active); in test [4] (setting [7]), 4%; in test [4] (setting [8]), 34%; in test [4] (at 50.0 µM), 51.5%. The growth inhibition was 3% in test [5] (setting [7]); 74% (active) in test [5] (setting [8]); 86.6% (active) in test [5] (at 50.0 µM); 1% in test [6] (setting [7]); 31% in test [6] (setting [8]); 92.7% (active) in test [6] (at 50.0 µM).

In the case of `c1ccc2c3[nH]c(c2c1)=Nc1ccc(cc1)-c1nc2ccc(cc2o1)N=c1[nH]c(c2ccccc12)=Nc1ccc2nc(oc2c1)-c1ccc(cc1)N=3`, the growth inhibition in test [1] (setting [7]) is 28%; in test [1] (setting [8]) it was 94% (active); in test [1] (at 50.0 µM), 78.2% (active); in test [2] (setting [7]), 18%; in test [2] (setting [8]), 93% (active); in test [2] (at 50.0 µM), 84.8% (active). Moreover, the growth inhibition in test [3] (setting [7]) was 30%; in test [3] (setting [8]) it was 94% (active); in test [3] (at 50.0 µM) it was 82.7% (active); in test [4] (setting [7]), 17%; in test [4] (setting [8]), 81% (active); in test [4] (at 50.0 µM) it was 84% (active). The growth inhibition in test [5] (setting [7]) is 31%; in test [5] (setting [8]), 95% (active); in test [5] (at 50.0 µM), 77% (active); in test [6] (setting [7]) it was 50%; in test [6] (setting [8]), 93% (active); in test [6] (at 50.0 µM), 88.6% (active).

With `CC(C)(C)OC(=O)Nc1cccc(Cl)c1`, the growth inhibition was 11% in test [1] (setting [7]); 71% (active) in test [1] (setting [8]); 73.2% (active) in test [1] (at 50.0 µM); -4% in test [2] (setting [7]); 12% in test [2] (setting [8]); 14.8% in test [2] (at 50.0 µM). The growth inhibition was -1% in test [3] (setting [7]); 7% in test [3] (setting [8]); 55.7% in test [3] (at 50.0 µM); -2% in test [4] (setting [7]); -20% in test [4] (setting [8]); 2.9% in test [4] (at 50.0 µM). Moreover, the growth inhibition in test [5] (setting [7]) is 46%; in test [5] (setting [8]) it was -2%; in test [5] (at 50.0 µM) it was 10.2%; in test [6] (setting [7]) it was 4%; in test [6] (setting [8]), 33%; in test [6] (at 50.0 µM), 80.5% (active).

On to `CC1=NN(c2ccccc2)C(=O)C1N=Nc1cc(Cl)cc(S(=O)(=O)O)c1O` (stereo not given), for which the growth inhibition in test [1] (setting [7]) is 59%; in test [1] (setting [8]), 99% (active); in test [1] (at 50.0 µM) it was 66.3%; in test [2] (setting [7]), 66%; in test [2] (setting [8]), 99% (active); in test [2] (at 50.0 µM) it was 21.6%. For the same compound, the growth inhibition in test [3] (setting [7]) was 21%; in test [3] (setting [8]), 52%; in test [3] (at 50.0 µM), 55.7%; in test [4] (setting [7]) it was 21%; in test [4] (setting [8]) it was 30%; in test [4] (at 50.0 µM) it was 29.7%. The growth inhibition in test [5] (setting [7]) is 66%; in test [5] (setting [8]) it was 30%; in test [5] (at 50.0 µM), 26.3%; in test [6] (setting [7]), 52%; in test [6] (setting [8]), 99% (active); in test [6] (at 50.0 µM) it was 42.5%.

For the compound `O=C(O)CCCc1ccc2ccccc2c1`, the growth inhibition in test [1] (setting [7]) is -5%; in test [1] (setting [8]) it was 0%; in test [1] (at 50.0 µM), 17.4%; in test [2] (setting [7]), 11%; in test [2] (setting [8]) it was -1%; in test [2] (at 50.0 µM), -27.1%. In addition, the growth inhibition in test [3] (setting [7]) is 10%; in test [3] (setting [8]), 6%; in test [3] (at 50.0 µM) it was 11.9%; in test [4] (setting [7]), 14%; in test [4] (setting [8]) it was -71%; in test [4] (at 50.0 µM) it was 40%. Besides, the growth inhibition was 13% in test [5] (setting [7]); 0% in test [5] (setting [8]); 5.65% in test [5] (at 50.0 µM); -1% in test [6] (setting [7]); 9% in test [6] (setting [8]); 12% in test [6] (at 50.0 µM).

For `CO/N=C/c1cc(NC(=S)c2ccoc2C)ccc1Cl`, the growth inhibition in test [1] (setting [7]) is 4%; in test [1] (setting [8]) it was 0%; in test [1] (at 50.0 µM), 93.2% (active); in test [2] (setting [7]), -16%; in test [2] (setting [8]) it was -17%; in test [2] (at 50.0 µM), 94.2% (active). Also, the growth inhibition in test [3] (setting [7]) was 20%; in test [3] (setting [8]) it was 6%; in test [3] (at 50.0 µM) it was 93.7% (active); in test [4] (setting [7]), -26%; in test [4] (setting [8]) it was 10%; in test [4] (at 50.0 µM), 92.2% (active). In addition, the growth inhibition is 9% in test [5] (setting [7]); 34% in test [5] (setting [8]); 92.2% (active) in test [5] (at 50.0 µM); -23% in test [6] (setting [7]); -14% in test [6] (setting [8]); 91.2% (active) in test [6] (at 50.0 µM).

For the compound `C(=NCCC[Si]12OCCN(CCO1)CCO2)c1ccc(C=NCCC[Si]23OCCN(CCO2)CCO3)cc1`, the growth inhibition in test [1] (setting [7]) was 3%; in test [1] (setting [8]), -3%; in test [1] (at 50.0 µM), 38.1%; in test [2] (setting [7]), 2%; in test [2] (setting [8]) it was 3%; in test [2] (at 50.0 µM), 98.3% (active). Moreover, the growth inhibition in test [3] (setting [7]) was -1%; in test [3] (setting [8]) it was -2%; in test [3] (at 50.0 µM), 1.65%; in test [4] (setting [7]), 3%; in test [4] (setting [8]), -4%; in test [4] (at 50.0 µM) it was 87.7% (active). For the same compound, the growth inhibition in test [5] (setting [7]) is 1%; in test [5] (setting [8]), -3%; in test [5] (at 50.0 µM), 76.5% (active); in test [6] (setting [7]), 3%; in test [6] (setting [8]), 3%; in test [6] (at 50.0 µM), 54%.

For `Cc1cc(O)ccc1C1(c2ccc(F)cc2)OC(=O)c2ccccc21` (stereo not given), the growth inhibition in test [1] (setting [7]) was 31%; in test [1] (setting [8]) it was 99% (active); in test [1] (at 50.0 µM), 90.1% (active); in test [2] (setting [7]), 32%; in test [2] (setting [8]), 99% (active); in test [2] (at 50.0 µM), 91.8% (active). For the same compound, the growth inhibition in test [3] (setting [7]) was 37%; in test [3] (setting [8]), 99% (active); in test [3] (at 50.0 µM), 88.2% (active); in test [4] (setting [7]), 31%; in test [4] (setting [8]) it was 97% (active); in test [4] (at 50.0 µM), 91.5% (active). Moreover, the growth inhibition is 29% in test [5] (setting [7]); 98% (active) in test [5] (setting [8]); 90.3% (active) in test [5] (at 50.0 µM); 45% in test [6] (setting [7]); 99% (active) in test [6] (setting [8]); 89.6% (active) in test [6] (at 50.0 µM).
